Several values for one entry are separate records, joined by “and”; a condition that tells them apart may be missing. Identical values can stand only once. Hit rate of the full screen: of about 360,000 compounds, about 3,000 (0.83%) were called active. The sample holds actives, similar compounds and a random draw of the others, so the mix is not that of the screen. Rule as the data show it: active = inhibition above about 50%; inactive = the rest. Where a structure was tested more than once in an assay, its records may differ in their call.
The molecules below were run against DNA (cytosine-5)-methyltransferase 1 (Homo sapiens) (UniProt P26358) (assay: inhibition of DNA methyltransferase DNMT1 – biochemical, molecular beacon, fluorescence, HinP1I cleavage, uHTS, primary screen (AID 588458)). Conditions: at 10 µM, stronger effect = higher value.
Sequence of DNA (cytosine-5)-methyltransferase 1 (Homo sapiens) (P26358 504-1616 limits assumed): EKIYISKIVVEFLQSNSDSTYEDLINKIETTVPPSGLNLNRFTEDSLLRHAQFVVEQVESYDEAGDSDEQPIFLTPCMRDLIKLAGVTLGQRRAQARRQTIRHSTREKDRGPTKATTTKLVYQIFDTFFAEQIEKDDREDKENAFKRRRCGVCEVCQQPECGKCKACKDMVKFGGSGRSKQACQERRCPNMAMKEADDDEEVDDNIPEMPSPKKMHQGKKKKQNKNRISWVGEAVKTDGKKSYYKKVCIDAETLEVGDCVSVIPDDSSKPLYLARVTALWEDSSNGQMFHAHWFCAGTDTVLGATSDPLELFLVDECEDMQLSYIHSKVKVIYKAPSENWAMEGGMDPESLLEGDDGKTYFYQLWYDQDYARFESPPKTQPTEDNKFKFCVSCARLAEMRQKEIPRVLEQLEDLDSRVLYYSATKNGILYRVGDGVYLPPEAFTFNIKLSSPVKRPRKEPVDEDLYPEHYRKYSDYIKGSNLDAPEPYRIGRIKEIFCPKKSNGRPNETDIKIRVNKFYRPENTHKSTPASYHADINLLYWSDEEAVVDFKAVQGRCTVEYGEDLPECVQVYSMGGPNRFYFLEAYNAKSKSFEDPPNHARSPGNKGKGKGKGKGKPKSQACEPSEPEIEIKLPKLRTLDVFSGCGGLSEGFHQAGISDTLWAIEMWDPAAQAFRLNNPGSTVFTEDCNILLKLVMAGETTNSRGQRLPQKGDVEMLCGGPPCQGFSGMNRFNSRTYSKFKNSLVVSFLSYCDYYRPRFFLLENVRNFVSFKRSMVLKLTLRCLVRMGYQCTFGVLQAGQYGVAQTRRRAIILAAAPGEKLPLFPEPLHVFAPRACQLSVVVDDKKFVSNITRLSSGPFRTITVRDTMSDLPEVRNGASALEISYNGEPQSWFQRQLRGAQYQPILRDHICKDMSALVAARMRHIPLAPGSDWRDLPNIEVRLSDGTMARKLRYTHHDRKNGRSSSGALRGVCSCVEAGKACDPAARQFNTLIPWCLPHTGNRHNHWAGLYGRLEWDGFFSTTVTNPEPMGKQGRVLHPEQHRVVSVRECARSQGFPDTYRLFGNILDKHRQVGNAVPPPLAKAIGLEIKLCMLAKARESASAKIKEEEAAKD

SMILES	inhibition (reported as % activation of signal)
COc1ccc(NC(=O)COc2ccc(C(=O)OCC(=O)N(C)C3CCS(=O)(=O)C3)cc2OC)cc1 (stereo not given)	8.48% (inactive)
COc1cc(-c2nnc(NC(=O)C3=COCCO3)o2)cc(OC)c1OC	0.63% (inactive)
Cc1ccccc1CN1C[C@@H]2C[C@@H](c3cn(C)nc3-c3ccccc3)N3CCC[C@@]23C1=O	-7.15% (inactive)
CCC[C@@H]1C[C@@]1(CCC)[C@@H](NC(=O)c1ccccc1)c1ccc(C(=O)OC)cc1	-1.36% (inactive)
Cc1cccc(NC(=S)N2CCC(c3nc4ccccc4s3)CC2)c1	-5.14% (inactive)
CN(CCOc1ccccc1)C(=O)c1cc(COc2c(F)cccc2F)on1	1.59% (inactive)
COC(=O)C1=C(C)NC(=S)NC1c1ccc(OCC(=O)N2CC(C)OC(C)C2)c(OC)c1 (stereo not given)	-3.49% (inactive)
COc1cc(-c2nnc(NC(=O)CS(=O)(=O)c3ccc(Cl)cc3)o2)cc(OC)c1OC	64.7% (active)
CC(C)C(NC(=O)c1c(F)cccc1F)C(=O)NCc1ccncc1 (stereo not given)	1.21% (inactive)
COc1ccc(NC(=O)CN(C)C(=O)c2cc(C3CC3)nn2-c2ccccc2)cc1	61.4% (active)
CCCOc1ccc(F)cc1-c1cc(C(=O)Nc2ccc(F)cc2)[nH]n1	-1.3% (inactive)
COc1ccccc1OC(C)C(=O)Nc1ccc(S(=O)(=O)Nc2nccs2)cc1 (stereo not given)	0.4% (inactive)
Cc1csc(OCC(=O)Nc2ccc(C)c(C)c2)n1	-0.47% (inactive)
CC1=C(C(=O)N2CCOCC2)CC(CC(=O)NCCCN(C)C)C(=O)N1Cc1ccc(C(C)(C)C)cc1 (stereo not given)	2.88% (inactive)
NNc1cccc(C=Cc2ccccc2)cc1=O	75.5% (active)
COc1ccc(NC(=O)CC2C(=O)NC3CCCCC3N2C(=O)c2ccc(F)cc2)cc1 (stereo not given)	4.5% (inactive)
CC(C(=O)Nc1ccc(O)c(C(=O)O)c1)N1C(=O)/C(=C/c2cccs2)SC1=S (stereo not given)	-9.71% (inactive)
CCOc1ccc(CN2CCC(n3nccc3NC(=O)C3CC3)CC2)cc1CO	55.5% (active)
O=C(CCN1C(=O)C2C3C=CC(C3)C2C1=O)Oc1ccc2ccccc2c1 (stereo not given)	-3.47% (inactive)
CN(C)/C=C(/C(=O)c1ccc(F)cc1)S(=O)(=O)c1ccc(F)cc1	1.17% (inactive)
O=C(c1ccc(CS(=O)Cc2ccccc2Cl)o1)N1CCN(c2ccccc2)CC1 (stereo not given)	5.54% (inactive)
CN1CCN(C(=O)C(=O)c2cn(CC(=O)N3CCCC3)c3ccccc23)CC1	1.12% (inactive)
Cc1ccc(Cc2cncc(O)c2)cc1S(=O)(=O)O	50.3% (active)

SMILES	inhibition (reported as % activation of signal)
COc1ccc(N2C(=O)CNC2=S)cc1	0.19% (inactive)
Cc1ccc2c(CN3CCN(S(=O)(=O)c4ccccc4C(F)(F)F)CC3)cc(=O)oc2c1	-2.32% (inactive)
O=C(CN1C(=O)c2cccnc2Oc2ccc(Cl)cc21)NCCc1ccccc1	-0.09% (inactive)
CC(CO)N1CCS(=O)(=O)CC1 (stereo not given)	4.55% (inactive)
COC(=O)c1ccc(COc2ccc(/C=C/C(=O)c3ccc(OC)c(CSCC(=O)O)c3)cc2OC)cc1	11.9% (inactive)
C=CCn1c(=S)[nH]c2scc(-c3ccco3)c2c1=O	94.1% (active)
O=C(Cn1nnc(-c2ccccc2)n1)N/N=C/c1ccc(-c2ccc(Cl)cc2)o1	59.9% (active)
COc1cccc(CN(C)CC(=O)Nc2sc3c(c2C#N)CCC3)c1	-0.9% (inactive)
Cc1noc(C)c1COc1ccccc1C(=O)N(C)CC(=O)Nc1cccc(F)c1	1.78% (inactive)
COc1ccccc1NC(=O)C(CC(=O)O)Cc1cc(C)cc(C)c1 (stereo not given)	7.02% (inactive)
CCNC(=O)C1CCCN(C(=O)c2cc(F)ccc2C)CC1 (stereo not given)	58% (active)
O=C(O)C1CCC(CNS(=O)(=O)c2ccc(Br)cc2)CC1 (stereo not given)	0.46% (inactive)
Nc1ccc2nc3c(=O)[nH]c(=S)[nH]c3nc2c1	129% (active)
COc1cc(OC)cc(C(=O)NNC(=O)Cc2cccs2)c1	7.66% (inactive)
O=C(O)c1cc(S(=O)(=O)N2CCCCCC2)c(Cl)cc1Cl	0.43% (inactive)
Cc1ccc(N2C(=O)CC(Nc3cccc4ccccc34)C2=O)cc1 (stereo not given)	-1.89% (inactive)
COc1ccc(S(=O)(=O)N2CCC(C(=O)NCCC(=O)Nc3ccccc3OC)CC2)cc1	3.13% (inactive)
COC(=O)/C=C\C(=O)Nc1cccc([N+](=O)[O-])c1	1.93% (inactive)
N#CC(C#N)=CN=c1ccn(Cc2ccc(Cl)cc2Cl)cc1	-4.93% (inactive)
COc1ccc(NC(=O)CCCC(=O)c2ccccc2)cc1	0.13% (inactive)
Cc1onc(-c2ccccc2)c1C(=O)Nc1ccccc1C#N	86.5% (active) and -2.35% (inactive)
COc1cc2c(cc1OC)C(Cc1cc(OC)c(OC)cc1[N+](=O)[O-])=NCC2	-13.1% (inactive)

Reference: PubChem BioAssay AID588458 (Sanford-Burnham Center for Chemical Genomics, 2011)
